According to PubChem BioAssay AID1345083 (National Center for Advancing Translational Sciences (NCATS), 2018):
In all, about 94,000 compounds went through this assay and about 6,200 (6.6%) were called active. Inconclusive results (about 31%) are left out. Calls come from the whole dose curve; as a rule, active = well fitted inhibition curve with a large enough effect; inconclusive = small, poorly fitted or top-dose-only effect; inactive = flat fitted curve, though single readings scatter. The entries come from a sample that favours actives as a whole. Where a call stands in place of a potency, no number is given.

Experiment: Cytotoxic Profiling in HEK 293 Cell Line of Diverse Libraries Using Quantitative High-Throughput Screening; note: nearly all actives have a fitted effect of over 60% in size
Conditions: HEK 293 viability, ATP luminescence (CellTiter-Glo), 48-72 h; series mostly up to 115 µM
In short: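 HEK 293 seeded at 250 cells/well receive compound via pintool. After 48 or 72 hr at 37 degree Celsius, 5% CO2 and 95% humidity, CellTiter-Glo is dispensed and luminescence read following 10 min at room temperature.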
Potency is the fitted concentration of half-maximal effect.

Row | SMILES | Potency
1 | Cc1ccncc1C(=O)N1[C@@H]2CC[C@H]1CC(NC(=O)c1ccc(F)cc1)C2 (stereo partly specified) | inactive
2 | CC1CCN(C(=O)c2ccccc2OCC2CCCN(Cc3cncs3)C2)CC1 (stereo unspecified) | inactive
3 | O=C(Nc1ccccc1Cl)N1CCC(Oc2ncccc2C(=O)N2CCCCC2)C1 (stereo unspecified) | inactive
4 | O=C(CC1CCCCC1)Nc1ccc(-c2nnc3n2CCCC3)cc1 | inactive
5 | Cc1cc(C(=O)NCC2CCCN(Cc3nnc(-c4cccnc4)o3)C2)no1 (stereo unspecified) | inactive
6 | COCc1cc(CN2C[C@H](NC(=O)CO)[C@@H](C3CC3)C2)ccc1OC | inactive
7 | O=C(NCc1cccc(Cl)c1)c1ccc2nnc(Cc3ccc(Cl)cc3)n2c1 | 44.7 µM (active)
8 | CC(C)CN1C(=O)COC[C@@H]1[C@H](O)c1ccc(NC(=O)Cc2ccccc2)cc1 | inactive
9 | COCCNC(=O)C1COC2(CCN(C(=O)c3ccc(F)cc3)CC2)N1C(=O)c1ccccc1C (stereo unspecified) | inactive
10 | O=C(NC1CCCCC1)C1CN(C(=O)c2ccccc2F)CC12CCOCC2 (stereo unspecified) | inactive
11 | O=C(c1cccc(F)c1)N1CCC(CCOc2ccc(F)cc2)C1 (stereo unspecified) | 44.7 µM (active)
12 | COc1cccc(CC(=O)N2CCC(N3C(=O)CCC3C(=O)NCc3ccccc3)CC2)c1 (stereo unspecified) | inactive
13 | CCC(=O)N1CCC(CC(=O)N2CCOCC2)C1 (stereo unspecified) | inactive
14 | c1cnc2nc(C3CCCCN3)[nH]c2c1 (stereo unspecified) | inactive
15 | CS(=O)(=O)c1ccc(N2CCN(C(=O)[C@H]3CC[C@@H](N)C3)CC2)c(F)c1 | inactive
16 | CC1=C[C@@H](CN(C)CCc2ccccn2)[C@H](C(C)C)C[C@H]1Cc1nnc(-c2ccccc2F)o1 | 44.7 µM (active)

Row | SMILES | Potency
17 | COc1ccc(-n2nc(C3CCN(Cc4ccccn4)CC3)[nH]c2=O)cc1 | 12.6 µM (active)
18 | CCN(CC)CC(=O)N1CCC(Oc2ccccc2C)(C(=O)O)CC1 | inactive
19 | Cc1nn(-c2ccccc2)c2c1C(C(C)C)N(C1CN(C(=O)c3ccc(Cl)nc3)C1)C2=O (stereo unspecified) | inactive
20 | COc1ccccc1C(=O)N1CCC2(C1)C(=NC1CCCC1)NC(=O)N2c1cccnc1 (stereo unspecified) | inactive
21 | COc1ccc(S(=O)(=O)N2[C@@H]3CC[C@H]2CC(NC(=O)c2ccncc2)C3)cc1 (stereo partly specified) | inactive
22 | CC1=C[C@@H](CN2CCCC2)[C@H](C(C)C)C[C@H]1Cc1nnc(-c2ccc([N+](=O)[O-])cc2)o1 | 35.5 µM (active)
23 | CC(=O)N1Cc2ccccc2CC2(CCCCN2C)C1 (stereo unspecified) | inactive
24 | COCC(=O)N[C@@H]1CN(Cc2ccccc2OC(C)C)C[C@H]1CO | inactive
25 | Cc1cc(S(=O)(=O)N2CCCN(C)c3ccccc32)ccc1F | 79.4 µM (active)
26 | O=C(NCCc1ccccc1)c1nc2sccn2c1-c1ccccc1 | inactive
27 | COc1ccc(-c2cccc(C(=O)N3CCC(NC(=O)c4ccc(C(F)(F)F)cc4)CC3)c2)nn1 | 39.8 µM (active)
28 | O=C(c1ccc2c(c1)OCO2)N1CCC2(C1)C(=O)Nc1ccccc12 (stereo unspecified) | inactive
29 | COc1ccccc1-c1ccc(CN2CCCCC2C(=O)NCc2cccc(Cl)c2)cc1 (stereo unspecified) | 22.4 µM (active)
30 | COc1cccc(CN2CC(O)CN(S(C)(=O)=O)CC2=O)c1OC (stereo unspecified) | inactive
31 | COC[C@@H]1CN(Cc2c(C)n[nH]c2C)C[C@H]1c1nc(C)no1 | inactive
